The structures appear in SMILES notation. Where “and” joins values, the source holds several entries; their conditions need not be identical. Equal values may be shown once. In all, about 310,000 compounds went through this assay and about 11,000 (3.5%) were called active. Another 4% or so got no clear call; they are omitted. Only a selection was taken, and actives are over-represented in it overall. A number with no mark means an inactive call. Calls come from the whole dose curve; as a rule, active = well fitted inhibition curve with a large enough effect; inconclusive = small, poorly fitted or top-dose-only effect, or another doubt; inactive = no such curve, though single readings can be large or run the other way.
Potency is the fitted concentration of half-maximal effect.

This assay deals with 4'-phosphopantetheinyl transferase ffp (Bacillus subtilis) (UniProt Q9F4F7). The assay is described as follows: qHTS Assay for Inhibitors of Bacillus subtilis Sfp phosphopantetheinyl transferase (PPTase).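 For largest response in the series, negative = inhibition: 0% = enzyme reaction without inhibitor and -100% = no enzyme wells.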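 Note: the enzyme is Sfp with the accession as filed and its product quenches rhodamine fluorescence.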 To be noted: Biochemical Sfp PPTase activity. The essentials:
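Compounds were incubated with enzyme (final 15 nM) for 15 min at room temperature before substrate addition started the reaction. Fluorescence at 525 nm excitation, 598 nm emission was recorded immediately and after 30 minutes.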
(In general: In qHTS, concentration-response curves come from the screen itself.)
Consider `CCOC(=O)N1CCC(N2Cc3cccc(C(=O)Nc4ccc(S(=O)(=O)N(CC)CC)cc4)c3C2=O)CC1`, for which the largest response in the series, negative = inhibition was -1.4%.
As for `O=C(O)C1C2C=CC(C2)C1C(=O)N1CCN(CCO)CC1` (configuration not stated), the Potency is 20 µM (active).
The same measure, in the same setting: then `Fc1ccc(-c2ccc(-c3nn4c(-c5ccco5)nnc4s3)o2)cc1`, with 17.8 µM (active).
`Cc1ccc(NC(=O)Nc2cccnc2)cc1`: the largest response in the series, negative = inhibition was 2.48%.
Consider `CC(=O)c1sc(NC(=O)C2=NN(c3ccccc3)C(=O)CC2)nc1C`, for which the Potency is 79.4 µM (active).
On to `CCCOc1ccc(Cn2c(O)cc(=O)[nH]c2=O)cc1`, for which the Potency is 44.7 µM (active).
Regarding `CC(C)(C)OC(=O)NCCCC1=CC2=CC(=O)C(C)(OC(=O)c3ccco3)C(=O)C2=CO1` (configuration not stated), the largest response in the series, negative = inhibition was -0.751%.
Same read-out and setting: then `C=CCn1c(=S)[nH]c2nc3c(cc2c1=O)COC(C)(C)C3`, with -7.89%; and `Nc1nc(NCc2ccccc2)n(-c2ccccc2)n1`, with 16.4%.
On to `Cc1ccc(CSCC2Nc3ccc(C(=O)N4CCN(c5ccc(F)cc5)CC4)cc3NC2=O)cc1` (configuration not stated), for which the Potency is 50.1 µM (active).
For `COc1ccc(NC(=O)Cn2ncn3c(cc4ccccc43)c2=O)c(OC)c1OC`, the largest response in the series, negative = inhibition was 14.8%.
As to `CCCCNC(=O)c1ccccc1NC(=O)C1=C(C)OCCS1`, the largest response in the series, negative = inhibition was 4.87%.
On to `c1ccc2c(C[n+]3csc4ccccc43)cccc2c1`, for which the Potency is 44.7 µM (active).
With `CC(CC(=O)Nc1ccc(F)cc1F)S(=O)(=O)c1ccc2c(c1)NC(=O)CO2` (configuration not stated), the largest response in the series, negative = inhibition was 0.768%.
`COC(=O)c1ccc(/C=N\n2c(C)nnc2C)cc1`: the largest response in the series, negative = inhibition is 13.8%.
For `O=C(CCCN1C(=O)/C(=C/c2cccs2)SC1=S)Nc1ccc(O)cc1`, the largest response in the series, negative = inhibition is -1.57%.
The same measure, in the same setting: in the case of `COc1ccc(OCC(=O)NNC(=O)c2ccc(-c3ccccc3)cc2)cc1` it was -6.16%.
For the compound `Cc1ccc(Cc2cnc(NC(=O)/C(C#N)=C/c3ccc(-c4cccc([N+](=O)[O-])c4)o3)s2)cc1`, the largest response in the series, negative = inhibition was 3.34%.
In the case of `CCOc1ccc(C(=O)Nc2c3c(nn2-c2ccccc2)CS(=O)(=O)C3)cc1`, the largest response in the series, negative = inhibition was 11.5%.
The same measure, in the same setting: then `COC(=O)C(C(=O)OC)C1c2ccccc2C=C(C2CC2)N1C(=O)OC` (configuration not stated), with 22.5% and 27.4%; and `CC1(C)CC(=O)C=C(Nc2ccccc2)C1`, with 25.1%.
Same read-out and setting: then `COc1ccc2c(C(=O)c3ccc(C)cc3)n(CCC(N)=O)[n+]([O-])c2c1`, with -4.94%; and `Cc1ccc2c(c1)C(c1ccccc1)N(C(=O)c1ccc(F)cc1)CC(=O)N2` (configuration not stated), with -5.97%.
On the same count and under the same terms, in the case of `S=c1[nH]nc(-c2ccco2)n1/N=C/c1ccc(Br)s1` it was -25.9%.
For the compound `Cc1ccc2sc(NNC(=O)c3ccc4c(c3)OCCO4)nc2c1C`, the Potency was 28.2 µM (active).
`COc1ccc(C(=O)NC2CC(C)(C)NC(C)(C)C2)cc1OC`: the largest response in the series, negative = inhibition is 0.887%.
Still for that read-out and setting: then `COc1ccc(Cn2c(=S)[nH]c3cc(C(=O)N4CCCCC4)ccc3c2=O)cc1`, with -3.09%.
In the case of `CCOc1ccc(-c2nnn(CC(=O)N3CCN(c4ccc(OC)cc4)CC3)n2)cc1OCC`, the largest response in the series, negative = inhibition was 20.4%.
In the case of `N=c1n(CCc2ccccc2)c2ccccc2n1Cc1ccccc1F`, the Potency is 50.1 µM (active).
Consider `O=C(N=C1SC2CS(=O)(=O)CC2N1c1cc(Cl)ccc1Cl)C1CC1` (configuration not stated), for which the largest response in the series, negative = inhibition is 8.66%.
On to `O=C(O)[C@@H](S)[C@H](S)C(=O)O`, for which the Potency was 1.12 µM (active).
`NC(=O)CSc1nnc(NC(=O)c2ccc(Br)o2)s1`: the largest response in the series, negative = inhibition is 4.59%.
As to `CC(=O)c1ccc(N2CCN(C(=O)C3CCN(S(=O)(=O)c4ccc5c(c4)CC(C)N5C(=O)C4CC4)CC3)CC2)cc1` (configuration not stated), the largest response in the series, negative = inhibition was -0.0372%.
The same measure, in the same setting: in the case of `Cc1cccc(C(=O)NC(=S)N(C)C2CCCCC2)c1` it was 17.9%; in that of `CC(=O)N1CCN(CC(=O)Nc2ccc(C)c(F)c2)CC1`, -24.9%.
Still for that read-out and setting: then `CCOC(=O)c1sc2nc(CSc3ccccc3)[nH]c(=O)c2c1C`, with 1.58%.
For the compound `COc1ccc(C(C(=O)NCC2CCCO2)N(C(=O)Cn2nnc3ccccc32)c2ccc(NC(C)=O)cc2)cc1OC` (configuration not stated), the largest response in the series, negative = inhibition was 15.5%.
With `CCOc1ccc2nc(NCCNC(=O)C(C)(C)C)c(C)cc2c1`, the largest response in the series, negative = inhibition is 17.3%.
Same read-out and setting: in the case of `CC(C)c1ccc(NC(=O)Cn2ncc3ccccc32)cc1` it was 13.4%; in that of `CCCCC[C@H]1CN(C2CCCCC2)C(=O)[C@@H]1CC(=O)NCc1ccc(OC)cc1`, -4.46%; in that of `CCc1ccc(Oc2coc3cc(O)ccc3c2=O)cc1`, 12.7%.
Take `COc1cc(Cl)c(C)cc1NC(=O)CN1CCCCCC1`: the largest response in the series, negative = inhibition is 1.55%.
The same measure, in the same setting: in the case of `CS(=O)(=O)c1ccc2nc(NC(=O)CN3CCCCCC3)sc2c1` it was -29.2%; in that of `Cc1ccc2sc(N(CCN(C)C)C(=O)/C=C/c3cccs3)nc2c1C`, 4.98%; in that of `Cc1nc2ccc(S(=O)(=O)N(C)CC(=O)NC(C)c3ccccc3)cc2s1` (configuration not stated), 10.4%.
For the compound `COc1ccc2c(C)cc3nnnn3c2c1`, the largest response in the series, negative = inhibition was 7.5%.
Regarding `O=C(COC(=O)c1cccs1)NCc1cccs1`, the largest response in the series, negative = inhibition was 10.5%.

These data come from PubChem BioAssay AID1490 (National Center for Advancing Translational Sciences (NCATS), 2009).
